Reference: the supplement of paper PMC11732987, “Enantioselective OTUD7B fragment discovery through chemoproteomics screening and high-throughput optimisation” (Communications Chemistry, 2025)

How the values were obtained:
Assay in all cases: log2 ratio of Biotin-Ahx-Ub-VS probe labelling (fragment/DMSO); higher = less target engagement (more negative = stronger competition), active = hit call of the paper (q ≤ 0.05, log2 ratio ≤ -1)
Conditions in all cases: compound concentration: 200 uM; treatment time: 3 h
[1] = molecular target: T1, USP19 (UniProt O94966)
T1 sequence (whole entry): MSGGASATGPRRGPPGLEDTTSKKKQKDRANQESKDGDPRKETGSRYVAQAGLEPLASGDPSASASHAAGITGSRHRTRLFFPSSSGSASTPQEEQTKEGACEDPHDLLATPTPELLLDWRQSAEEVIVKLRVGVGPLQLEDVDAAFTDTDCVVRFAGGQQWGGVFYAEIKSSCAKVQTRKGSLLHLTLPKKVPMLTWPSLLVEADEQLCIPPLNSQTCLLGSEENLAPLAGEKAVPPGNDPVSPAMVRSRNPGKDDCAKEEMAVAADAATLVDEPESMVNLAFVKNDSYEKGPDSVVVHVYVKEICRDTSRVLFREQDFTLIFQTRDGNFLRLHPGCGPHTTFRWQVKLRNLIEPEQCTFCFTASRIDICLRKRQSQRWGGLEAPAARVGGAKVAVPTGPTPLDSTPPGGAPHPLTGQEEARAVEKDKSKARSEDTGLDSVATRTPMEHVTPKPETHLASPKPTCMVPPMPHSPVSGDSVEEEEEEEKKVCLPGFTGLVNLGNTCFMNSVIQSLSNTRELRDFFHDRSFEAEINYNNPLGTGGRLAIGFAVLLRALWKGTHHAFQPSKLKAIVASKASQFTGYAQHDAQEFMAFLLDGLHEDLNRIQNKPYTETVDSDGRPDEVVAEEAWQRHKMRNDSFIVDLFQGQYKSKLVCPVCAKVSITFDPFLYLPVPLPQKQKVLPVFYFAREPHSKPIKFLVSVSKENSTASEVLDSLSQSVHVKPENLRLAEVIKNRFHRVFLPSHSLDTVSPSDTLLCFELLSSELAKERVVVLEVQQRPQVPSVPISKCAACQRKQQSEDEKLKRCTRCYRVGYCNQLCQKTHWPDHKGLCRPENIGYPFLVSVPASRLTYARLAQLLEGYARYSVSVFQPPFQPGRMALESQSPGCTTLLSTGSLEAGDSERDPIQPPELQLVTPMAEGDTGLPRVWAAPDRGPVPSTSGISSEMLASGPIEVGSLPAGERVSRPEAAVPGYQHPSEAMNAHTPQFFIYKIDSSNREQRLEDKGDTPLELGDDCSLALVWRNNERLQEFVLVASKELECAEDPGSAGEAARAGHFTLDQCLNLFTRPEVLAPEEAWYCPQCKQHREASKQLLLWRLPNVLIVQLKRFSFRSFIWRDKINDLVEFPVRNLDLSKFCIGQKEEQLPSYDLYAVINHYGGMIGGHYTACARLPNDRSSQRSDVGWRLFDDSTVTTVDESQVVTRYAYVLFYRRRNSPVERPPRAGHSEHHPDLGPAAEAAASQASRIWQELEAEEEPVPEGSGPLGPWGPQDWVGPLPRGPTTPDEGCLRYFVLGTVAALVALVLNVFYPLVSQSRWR
Method in brief: (§1)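 HEK293T lysate (495 µg per sample, in Tris/CHAPS/IGEPAL buffer with protease inhibitors) was exposed in triplicate for 3 h to fragment at 200 µM or to vehicle, then to Biotin-Ahx-Ub-VS at 0.5 µM final for 1 h. Labelled DUBs were enriched on NeutrAvidin, digested with LysC and trypsin, and analysed by diaPASEF LC-MS/MS. Spectronaut label-free quantities were normalised to the global median, and values are average log2 ratios of fragment over vehicle from an unpaired t-test. Only proteins with ≥2 unique peptides were used.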

[2] = molecular target: T2, USP22 (UniProt Q9UPT9)
T2 sequence (whole entry): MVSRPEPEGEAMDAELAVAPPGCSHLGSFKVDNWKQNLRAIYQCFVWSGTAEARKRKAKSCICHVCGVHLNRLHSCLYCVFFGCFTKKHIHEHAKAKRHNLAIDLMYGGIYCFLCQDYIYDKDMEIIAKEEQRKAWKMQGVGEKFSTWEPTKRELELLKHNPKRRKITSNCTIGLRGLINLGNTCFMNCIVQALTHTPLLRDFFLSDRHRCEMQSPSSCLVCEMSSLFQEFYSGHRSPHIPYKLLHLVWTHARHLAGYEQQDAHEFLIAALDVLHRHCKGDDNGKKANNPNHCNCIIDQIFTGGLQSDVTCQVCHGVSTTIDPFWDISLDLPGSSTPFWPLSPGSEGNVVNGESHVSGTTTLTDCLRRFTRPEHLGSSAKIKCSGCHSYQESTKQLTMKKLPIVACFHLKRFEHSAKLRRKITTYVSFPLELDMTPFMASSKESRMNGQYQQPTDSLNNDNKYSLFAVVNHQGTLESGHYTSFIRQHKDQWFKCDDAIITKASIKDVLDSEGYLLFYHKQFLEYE
Method in brief: as §1

[3] = molecular target: USP24 (UniProt Q9UPU5)
Method in brief: as §1

[4] = molecular target: T3, USP25 (UniProt Q9UHP3)
T3 sequence (whole entry): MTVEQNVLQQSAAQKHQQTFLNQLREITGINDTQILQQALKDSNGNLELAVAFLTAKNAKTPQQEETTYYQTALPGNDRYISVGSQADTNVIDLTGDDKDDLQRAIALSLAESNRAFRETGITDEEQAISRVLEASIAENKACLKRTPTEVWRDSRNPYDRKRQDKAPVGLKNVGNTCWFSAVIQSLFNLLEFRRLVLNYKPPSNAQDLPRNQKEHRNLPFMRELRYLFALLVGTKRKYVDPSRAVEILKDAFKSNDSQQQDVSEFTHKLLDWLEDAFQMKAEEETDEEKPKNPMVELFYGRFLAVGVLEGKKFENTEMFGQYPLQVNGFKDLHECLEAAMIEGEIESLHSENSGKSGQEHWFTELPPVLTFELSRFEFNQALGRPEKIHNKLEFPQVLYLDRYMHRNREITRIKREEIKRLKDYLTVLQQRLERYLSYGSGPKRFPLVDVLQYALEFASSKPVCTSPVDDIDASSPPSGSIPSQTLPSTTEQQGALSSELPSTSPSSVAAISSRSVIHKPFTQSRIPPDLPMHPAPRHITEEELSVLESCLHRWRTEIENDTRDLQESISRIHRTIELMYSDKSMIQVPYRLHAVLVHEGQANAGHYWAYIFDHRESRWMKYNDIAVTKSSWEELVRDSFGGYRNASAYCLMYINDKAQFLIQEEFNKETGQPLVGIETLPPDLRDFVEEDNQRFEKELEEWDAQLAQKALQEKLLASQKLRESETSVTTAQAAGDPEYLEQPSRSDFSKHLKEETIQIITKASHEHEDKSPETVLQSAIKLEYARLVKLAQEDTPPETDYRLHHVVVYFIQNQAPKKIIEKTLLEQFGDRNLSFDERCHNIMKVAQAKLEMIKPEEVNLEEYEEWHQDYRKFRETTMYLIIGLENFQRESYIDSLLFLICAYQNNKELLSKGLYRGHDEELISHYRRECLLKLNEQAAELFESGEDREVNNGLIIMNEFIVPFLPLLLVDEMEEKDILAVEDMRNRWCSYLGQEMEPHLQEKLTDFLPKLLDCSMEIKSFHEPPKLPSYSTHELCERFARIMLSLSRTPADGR
Method in brief: as §1

[5] = molecular target: T4, USP28 (UniProt Q96RU2)
T4 sequence (whole entry): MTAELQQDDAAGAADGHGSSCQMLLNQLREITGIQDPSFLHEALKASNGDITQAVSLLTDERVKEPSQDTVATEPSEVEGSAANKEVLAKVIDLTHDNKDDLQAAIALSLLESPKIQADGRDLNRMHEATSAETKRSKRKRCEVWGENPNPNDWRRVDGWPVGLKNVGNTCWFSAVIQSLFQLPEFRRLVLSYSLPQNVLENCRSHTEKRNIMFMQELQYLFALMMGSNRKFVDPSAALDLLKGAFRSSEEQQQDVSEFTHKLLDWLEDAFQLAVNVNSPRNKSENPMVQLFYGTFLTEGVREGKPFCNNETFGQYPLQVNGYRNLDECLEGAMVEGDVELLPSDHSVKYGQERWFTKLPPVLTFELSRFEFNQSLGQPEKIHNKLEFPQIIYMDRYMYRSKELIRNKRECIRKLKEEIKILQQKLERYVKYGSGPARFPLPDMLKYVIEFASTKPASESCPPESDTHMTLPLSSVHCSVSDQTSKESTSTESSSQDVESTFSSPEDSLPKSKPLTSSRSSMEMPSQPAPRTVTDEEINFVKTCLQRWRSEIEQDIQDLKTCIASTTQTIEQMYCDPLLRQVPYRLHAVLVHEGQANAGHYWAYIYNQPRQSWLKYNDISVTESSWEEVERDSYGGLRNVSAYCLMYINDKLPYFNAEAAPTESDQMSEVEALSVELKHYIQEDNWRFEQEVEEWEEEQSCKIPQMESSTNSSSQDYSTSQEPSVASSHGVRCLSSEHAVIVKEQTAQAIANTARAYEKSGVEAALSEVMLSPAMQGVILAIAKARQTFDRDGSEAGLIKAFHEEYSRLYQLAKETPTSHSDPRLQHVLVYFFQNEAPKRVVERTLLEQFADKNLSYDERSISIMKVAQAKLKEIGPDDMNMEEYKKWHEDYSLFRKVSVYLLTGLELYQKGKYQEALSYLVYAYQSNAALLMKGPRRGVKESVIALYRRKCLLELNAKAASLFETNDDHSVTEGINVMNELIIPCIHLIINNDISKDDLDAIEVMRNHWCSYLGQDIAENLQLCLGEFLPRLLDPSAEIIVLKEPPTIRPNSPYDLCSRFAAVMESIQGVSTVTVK
Method in brief: as §1

Measured: log2 ratio of Biotin-Ahx-Ub-VS probe labelling

USP24, sequence (Q9UPU5 whole entry): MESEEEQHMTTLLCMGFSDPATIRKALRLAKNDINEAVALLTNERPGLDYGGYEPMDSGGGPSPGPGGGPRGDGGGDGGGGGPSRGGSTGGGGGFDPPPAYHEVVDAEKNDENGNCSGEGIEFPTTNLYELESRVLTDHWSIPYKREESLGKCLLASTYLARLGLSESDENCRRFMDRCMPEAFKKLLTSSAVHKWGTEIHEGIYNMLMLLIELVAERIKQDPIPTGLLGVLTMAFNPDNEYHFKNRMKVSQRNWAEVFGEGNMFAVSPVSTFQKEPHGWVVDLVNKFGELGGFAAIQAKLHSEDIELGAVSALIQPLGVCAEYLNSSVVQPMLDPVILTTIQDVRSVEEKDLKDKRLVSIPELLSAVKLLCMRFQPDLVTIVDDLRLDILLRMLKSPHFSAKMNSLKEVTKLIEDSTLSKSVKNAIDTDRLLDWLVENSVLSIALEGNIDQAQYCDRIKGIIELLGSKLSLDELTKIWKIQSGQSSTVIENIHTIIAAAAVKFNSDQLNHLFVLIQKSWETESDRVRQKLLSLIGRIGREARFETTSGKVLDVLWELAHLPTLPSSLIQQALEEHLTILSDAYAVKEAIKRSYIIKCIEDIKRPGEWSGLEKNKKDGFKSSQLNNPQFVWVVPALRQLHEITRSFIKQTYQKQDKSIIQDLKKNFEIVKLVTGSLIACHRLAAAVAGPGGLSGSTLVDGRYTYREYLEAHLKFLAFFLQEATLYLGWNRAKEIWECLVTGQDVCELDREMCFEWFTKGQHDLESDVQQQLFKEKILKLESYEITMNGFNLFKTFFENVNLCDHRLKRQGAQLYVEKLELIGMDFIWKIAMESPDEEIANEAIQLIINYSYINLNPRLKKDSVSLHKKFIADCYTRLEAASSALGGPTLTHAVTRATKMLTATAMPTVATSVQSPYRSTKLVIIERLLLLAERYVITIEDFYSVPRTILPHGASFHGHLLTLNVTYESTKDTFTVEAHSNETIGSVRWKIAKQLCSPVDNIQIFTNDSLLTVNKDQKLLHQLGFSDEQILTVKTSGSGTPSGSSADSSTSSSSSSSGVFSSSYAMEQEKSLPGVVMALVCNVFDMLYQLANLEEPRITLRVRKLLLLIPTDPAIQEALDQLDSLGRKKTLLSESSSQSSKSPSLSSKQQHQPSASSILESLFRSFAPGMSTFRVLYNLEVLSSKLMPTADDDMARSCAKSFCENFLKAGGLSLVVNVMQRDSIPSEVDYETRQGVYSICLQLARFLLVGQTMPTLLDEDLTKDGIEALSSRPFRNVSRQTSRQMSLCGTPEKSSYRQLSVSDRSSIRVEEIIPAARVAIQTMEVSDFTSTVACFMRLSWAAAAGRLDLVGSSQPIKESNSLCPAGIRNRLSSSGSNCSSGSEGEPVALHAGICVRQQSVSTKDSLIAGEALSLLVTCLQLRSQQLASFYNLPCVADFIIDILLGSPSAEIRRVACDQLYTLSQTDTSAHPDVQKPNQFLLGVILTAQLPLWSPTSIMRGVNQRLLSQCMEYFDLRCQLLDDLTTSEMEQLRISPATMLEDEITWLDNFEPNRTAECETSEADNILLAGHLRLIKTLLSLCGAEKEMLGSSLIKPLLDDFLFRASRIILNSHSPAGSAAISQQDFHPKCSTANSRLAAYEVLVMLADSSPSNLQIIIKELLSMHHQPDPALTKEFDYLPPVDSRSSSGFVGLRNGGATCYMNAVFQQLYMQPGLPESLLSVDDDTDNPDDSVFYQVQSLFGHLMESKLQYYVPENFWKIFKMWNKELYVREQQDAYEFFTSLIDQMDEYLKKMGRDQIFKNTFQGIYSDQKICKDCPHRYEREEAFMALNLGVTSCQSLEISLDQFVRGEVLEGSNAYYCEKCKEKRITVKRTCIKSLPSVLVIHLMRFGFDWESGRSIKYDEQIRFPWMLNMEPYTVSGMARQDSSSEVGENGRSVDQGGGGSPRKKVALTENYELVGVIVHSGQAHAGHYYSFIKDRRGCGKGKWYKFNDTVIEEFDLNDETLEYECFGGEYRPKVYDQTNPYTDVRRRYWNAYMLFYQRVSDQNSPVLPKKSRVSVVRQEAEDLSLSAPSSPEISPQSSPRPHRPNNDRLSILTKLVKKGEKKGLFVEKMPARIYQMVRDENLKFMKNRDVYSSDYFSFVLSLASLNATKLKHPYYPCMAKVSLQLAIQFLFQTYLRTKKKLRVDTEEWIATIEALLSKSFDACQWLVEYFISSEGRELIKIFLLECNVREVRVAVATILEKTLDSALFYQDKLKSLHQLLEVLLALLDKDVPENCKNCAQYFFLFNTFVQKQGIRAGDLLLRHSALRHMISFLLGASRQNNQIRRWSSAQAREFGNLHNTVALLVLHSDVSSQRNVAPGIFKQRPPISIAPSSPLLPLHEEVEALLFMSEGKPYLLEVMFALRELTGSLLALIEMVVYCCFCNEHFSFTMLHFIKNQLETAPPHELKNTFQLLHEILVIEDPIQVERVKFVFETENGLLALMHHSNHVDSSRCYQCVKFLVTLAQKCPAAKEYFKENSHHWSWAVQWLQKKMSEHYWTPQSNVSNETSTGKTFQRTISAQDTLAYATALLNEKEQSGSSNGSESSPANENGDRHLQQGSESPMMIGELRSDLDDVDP

Cc1cc(C2CCCN2C(=O)CCl)nn1C.Cl (stereo not given)
inactive: [1] -0.282 | [2] -0.312 | [3] -0.202 | [4] -0.257 | [5] -0.271
